Experimental findings from PubChem BioAssay (NCI) are described below.

SMILES strings stand for the structures. This is part of a sample that, as a whole, favours compounds with a hit. Of some 83,000 tested, about 20% had one in any assay.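 How to read the values: 0–100, growth inhibition (40 = 60% inhibited); 0, no net growth; -100 to 0, cell death (-40 = 40% of starting cells died; -100 = all dead).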 A number with no mark means an inactive call. Activity calls are given as the source filed them. How the source made its calls: active means growth percent below 10; inactive means the rest.

Assay in all cases: NCI-60 one-dose screen, 48 h (100 = growth as untreated, 0 = no growth, -100 = all killed)
One assay concerns NCI-H23 lung. As to conditions: 10 µM unless noted.
A further assay deals with NCI-H226 lung. Particulars: 10 µM unless noted.
Another assay concerns NCI-H322M lung. Particulars: 10 µM unless noted.
In a further assay the test system is HOP-62 NSCLC. Particulars: 10 µM unless noted.
For the next assay, the system named is NCI-H460 lung. Particulars: 10 µM unless noted.
For the next assay, the system named is HOP-92 NSCLC. Particulars: 10 µM unless noted.
A further assay has as its system NCI-H522 lung. Particulars: 10 µM unless noted.
Another assay relates to A549/ATCC NSCLC. Particulars: 10 µM unless noted.
The test system of the next assay is 786-0 renal. As to conditions: 10 µM unless noted.
Another assay has as its system COLO 205 colon. Particulars: 10 µM unless noted.
Another assay has as its system DU-145 prostate. As to conditions: 10 µM unless noted.
The next assay concerns K-562 leukemia. Particulars: 10 µM unless noted.
For another assay, the system named is MALME-3M melanoma. Particulars: 10 µM unless noted.
In another assay the test system is MDA-MB-231 breast. As to conditions: 10 µM unless noted.
For a further assay, the system named is RXF 393 renal. As to conditions: 10 µM unless noted.
In a further assay the test system is SF-268 CNS. As to conditions: 10 µM unless noted.
The subject of a further assay is SF-295 CNS. As to conditions: 10 µM unless noted.
The subject of the next assay is SF-539 CNS. Particulars: 10 µM unless noted.
In the next assay the test system is UACC-257 melanoma. Particulars: 10 µM.
For the next assay, the system named is M14 melanoma. Particulars: 10 µM unless noted.

For the compound `C#CCOc1ccc(/C=N/Nc2nc(-c3cc(Cl)ccc3Cl)cs2)cc1`, the growth is 75.3% in the assay with NCI-H23 lung; 77.2% with NCI-H226 lung; 105% with NCI-H322M lung; 104% with HOP-62 NSCLC; 96.8% in the assay on NCI-H460 lung; 69.7% in the assay on HOP-92 NSCLC. For the same compound, the growth in the assay with NCI-H522 lung is 84.3%; in the assay with A549/ATCC NSCLC, 103%; in the assay with 786-0 renal, 107%; in the assay with COLO 205 colon, 105%; in the assay on DU-145 prostate, 102%; with K-562 leukemia it was 78.7%. Also, the growth in the assay on MALME-3M melanoma was 99.3%; with MDA-MB-231 breast it was 84.7%; in the assay on RXF 393 renal it was 111%; in the assay on SF-268 CNS, 95.7%; in the assay on SF-295 CNS, 89.7%; in the assay on SF-539 CNS it was 102%. The growth in the assay on UACC-257 melanoma is 103%; in the assay on M14 melanoma it was 94.8%.

`CCNC(=O)Oc1ccc(/C(=C(/C)c2ccccc2)c2ccc(OCCN3CCCC3)cc2)cc1`: the growth with NCI-H23 lung is 74.6%; in the assay with NCI-H226 lung, 96.6%; in the assay on NCI-H322M lung, 93.2%; with HOP-62 NSCLC it was 89.9%; in the assay on NCI-H460 lung it was 76.2%; in the assay with HOP-92 NSCLC, 61.9%. Further, the growth was 83.3% with NCI-H522 lung; 74.9% in the assay with A549/ATCC NSCLC; 36.7% with 786-0 renal; 75.5% in the assay with COLO 205 colon; 89.5% with DU-145 prostate; 11.3% with K-562 leukemia. Besides, the growth is 30% with MALME-3M melanoma; 66.7% in the assay on MDA-MB-231 breast; 54.6% in the assay on RXF 393 renal; 80.3% in the assay with SF-268 CNS; 60.5% in the assay on SF-295 CNS; 49.7% in the assay on SF-539 CNS. The growth is -3.88% (active) with UACC-257 melanoma and 24.3% in the assay with M14 melanoma.

In the case of `Oc1ccc(CSc2nnc(-c3cnccn3)n2-c2ccccc2)c2cccnc12`, the growth was 26.9% in the assay with NCI-H23 lung; 30% with NCI-H226 lung; 31.2% in the assay on NCI-H322M lung; 22.1% with HOP-62 NSCLC; 10.4% in the assay on NCI-H460 lung; -3.39% (active) in the assay on HOP-92 NSCLC. Further, the growth with NCI-H522 lung is 2.33% (active); with A549/ATCC NSCLC, 29.5%; with 786-0 renal, 35.1%; with COLO 205 colon, 103%; in the assay with DU-145 prostate, 35.6%; with K-562 leukemia, 19.6%. Moreover, the growth was 42.9% in the assay with MALME-3M melanoma; 32.1% with MDA-MB-231 breast; 33.7% in the assay with RXF 393 renal; 22.4% in the assay with SF-268 CNS; 7.13% (active) in the assay with SF-295 CNS; 22.7% in the assay with SF-539 CNS. Also, the growth was 17.4% with UACC-257 melanoma and 16.8% with M14 melanoma.

With `O=C(/C=C1\C=CN(CCCCF)c2ccccc21)n1ccc2ccccc21`, the growth in the assay on NCI-H23 lung is 98.5%; with NCI-H226 lung, 91.9%; in the assay with NCI-H322M lung, 93.3%; with HOP-62 NSCLC, 93%; in the assay on NCI-H460 lung it was 113%; in the assay with HOP-92 NSCLC it was 90.9%. In addition, the growth with NCI-H522 lung was 94.7%; in the assay on A549/ATCC NSCLC, 104%; in the assay with 786-0 renal, 107%; in the assay with COLO 205 colon, 96.6%; in the assay on DU-145 prostate, 127%; in the assay on K-562 leukemia, 104%. The growth is 100% in the assay on MALME-3M melanoma; 94.9% in the assay with MDA-MB-231 breast; 126% in the assay with RXF 393 renal; 121% in the assay on SF-268 CNS; 106% in the assay with SF-295 CNS; 98.8% in the assay with SF-539 CNS. Besides, the growth was 110% with UACC-257 melanoma and 101% in the assay on M14 melanoma.

For `COc1cc([C@H]2OC[C@H]3[C@@H]2CO[C@@H]3c2ccc(O)c(OC)c2)ccc1O`, the growth was 86.3% with NCI-H23 lung; 86% in the assay with NCI-H226 lung; 91.7% in the assay with NCI-H322M lung; 81.2% with HOP-62 NSCLC; 90.3% in the assay with NCI-H460 lung; 91.8% in the assay on HOP-92 NSCLC. Also, the growth with NCI-H522 lung was 75.8%; in the assay on A549/ATCC NSCLC it was 95.1%; in the assay on 786-0 renal, 101%; with COLO 205 colon, 86.9%; with DU-145 prostate it was 94.8%; in the assay with K-562 leukemia, 99.4%. In addition, the growth in the assay with MALME-3M melanoma is 106%; in the assay with MDA-MB-231 breast it was 65.2%; in the assay on RXF 393 renal, 76.2%; in the assay with SF-268 CNS, 91.1%; with SF-295 CNS, 108%; in the assay with SF-539 CNS, 91.1%. The growth is 113% in the assay on UACC-257 melanoma and 102% with M14 melanoma.

`Nc1ccc(-c2nnc(SCc3ccc(O)c4ncccc34)n2-c2ccccc2)cc1`: the growth with NCI-H23 lung was 13.2%; with NCI-H226 lung it was 44%; in the assay with NCI-H322M lung, 23.7%; in the assay with HOP-62 NSCLC, 17%; in the assay with NCI-H460 lung it was 5.71% (active); in the assay on HOP-92 NSCLC, -21% (active). Also, the growth in the assay on NCI-H522 lung was 17.5%; in the assay with A549/ATCC NSCLC, 14.1%; in the assay with 786-0 renal, 19.9%; in the assay on COLO 205 colon, 4.41% (active); in the assay on DU-145 prostate, 24.1%; in the assay with K-562 leukemia, 15.9%. The growth is 5.24% (active) with MALME-3M melanoma; 17% in the assay on MDA-MB-231 breast; 13.5% in the assay on RXF 393 renal; 23.3% in the assay with SF-268 CNS; 0.907% (active) with SF-295 CNS; 10.5% in the assay with SF-539 CNS. In addition, the growth is 3.16% (active) with UACC-257 melanoma and 14.9% in the assay on M14 melanoma.

Turning to `COc1ccc(CCN2C(=O)CSC2=S)cc1OC`, the growth was 98.9% in the assay with NCI-H23 lung; 100% with NCI-H226 lung; 101% in the assay on NCI-H322M lung; 105% in the assay with HOP-62 NSCLC; 102% in the assay on NCI-H460 lung; 68.7% in the assay on HOP-92 NSCLC. Besides, the growth was 55.1% with NCI-H522 lung; 97.2% with A549/ATCC NSCLC; 94.9% in the assay on 786-0 renal; 117% with COLO 205 colon; 18.9% with DU-145 prostate; 64.8% with K-562 leukemia. Besides, the growth was 95.6% in the assay on MALME-3M melanoma; 80.4% in the assay with MDA-MB-231 breast; 59.2% in the assay on RXF 393 renal; 100% in the assay with SF-268 CNS; 102% in the assay with SF-295 CNS; 93.9% with SF-539 CNS. The growth with UACC-257 melanoma was 96.4%; in the assay on M14 melanoma it was 94.3%.
